# Assay results: PubChem BioAssay (EPA / NIEHS)
# Values joined by “and” are separate entries in the source; they are usually repeats but may differ in a detail not shown here. Identical values can stand only once. Records with an inconclusive call do not appear. More than one record can exist for a structure, and the calls need not agree. Active and inactive are the calls of the source. Rule for the calls: active = hit-call score of the fitted dose curve at least 0.9, where 1 is the maximum; inconclusive = response in the unintended direction; inactive = score below 0.9.
# Target: Cellular tumor antigen p53 (Homo sapiens) (UniProt P04637)
# Test: TOX21_p53_BLA_p2_ratio: Tox21 HCT-116 p53 Agonism Beta-lactamase Assay, Ratio, Phase 2 (AID 2283592)
# Text: TOX21_p53_BLA_p2 is a cell-based, single-readout assay that uses HCT116, a human intestinal cell line, […] in a 1536-well plate.TOX21_p53_BLA_p2_ratio is an assay readout measuring reporter gene via receptor activity and designed using inducible reporter (beta lactamase induction) detected with GAL4 b-lactamase reporter gene. The signal is derived from the ratio of cleaved (ch2) to uncleaved (ch1) reporter gene substrate used as the measure of target activity.Data from the assay component TOX21_p53_BLA_p2_ratio was analyzed into 1 assay endpoint. This assay endpoint, TOX21_p53_BLA_p2_ratio, was analyzed in the positive analysis fitting direction relative to DMSO as the negative control and baseline of activity. Using a type of inducible reporter, gain-of-signal activity can be used to understand changes in the reporter gene as they relate to the gene TP53. Furthermore, this assay endpoint can be referred to as a primary readout, because this assay has produced multiple assay endpoints and this ratio serves a reporter gene function to understand target activity. To generalize the intended target to other relatable targets, this assay endpoint is annotated to the DNA binding intended target family, where the subfamily is tumor suppressor.
# Thawing Method: Place 14 mL of pre-warmed thaw medium into a 15 mL of conical tub. Remove the vial of cells to be thawed from liquid nitrogen and thaw rapidly by placing at 37C in a water bath with gentle agitation for 1-2 minutes. Decontaminate the vial by wiping with 70% ethanol before opening in a biological safety cabinet. Transfer the vial contents drop-wise into 14 mL of thaw medium in a sterile 15-mL conical tub. Centrifuge cells at 900 rpm for 4 minutes and resuspend in thaw medium. Transfer contents to the T75 tissue culture flask containing Thaw Medium and place flask in a humidified 37C/5% CO2 incubator. Switch to growth medium at first passage.Propagation Method: Aspirate medium, rinse once in DPBS, add 0.25% Trypsin/EDTA and swirl to coat the cell evenly. Add an equal volume of Growth Medium to inactivate Trypsin after 2-3 minutes incubation at 37C. Centrifuge cells at 900 rpm for 4 minutes and resuspend in growth medium. Cell should be passage or fed at least twice a week.Assay Protocol: Harvest cells from culture in growth medium and resuspend in assay medium. 2.2 Dispense 4000 cells/5 uL/well into 1536-well black/clear bottom plates using a Multidrop dispenser. After the cells were incubated at 37C for 5 hours, 23 nL of compounds dissolved in DMSO were transferred to the assay plate by a PinTool resulting in a 217-fold dilution. Incubate the plates for 16 hours at 37C, 5% CO2. Add 1 uL of 6X LiveBLAzer FRET B/G (CCF4-AM) Substrate Mixture to each well using a BioRAPTR dispenser and incubate the plates at room temperature for 2 hours. Measure fluorescence intensity at 460 and 530 nm emission and 405 nm excitation by an Envision detector. Data is expressed as the ratio of 460nm/530nm emissions. Add 4 uL of Cell-titer Glo to each well using BioRAPTR and incubate the plates at room temperature for 2 hours. Measure fluorescence intensity by a VewLux plate reader.
# Cellular tumor antigen p53 (Homo sapiens), sequence (P04637 whole entry, looked up): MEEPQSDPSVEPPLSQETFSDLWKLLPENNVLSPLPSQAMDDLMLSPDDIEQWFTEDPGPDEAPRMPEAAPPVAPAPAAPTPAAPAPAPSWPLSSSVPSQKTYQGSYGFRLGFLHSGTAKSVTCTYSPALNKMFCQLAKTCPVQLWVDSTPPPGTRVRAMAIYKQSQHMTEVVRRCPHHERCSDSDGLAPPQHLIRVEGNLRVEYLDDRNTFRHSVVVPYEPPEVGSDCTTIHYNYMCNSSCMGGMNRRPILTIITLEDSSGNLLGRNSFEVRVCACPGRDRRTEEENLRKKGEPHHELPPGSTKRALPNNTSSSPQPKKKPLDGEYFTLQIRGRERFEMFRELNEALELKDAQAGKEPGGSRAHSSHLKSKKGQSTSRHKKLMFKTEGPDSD
Compound,AC50,outcome
CCCCCCCCCCCCCCCCCC[N+](C)(C)Cc1ccccc1,74.3 µM (active),–
CC(C)(O)C(=O)c1ccccc1,–,inactive
CCCCCCCCCC=CCC1CC(=O)OC1=O (stereo not given),–,inactive
COc1ccccc1NC(=O)c1cc2ccccc2cc1O,14 µM (active),–
O=C1OC2(c3ccccc31)c1cc(I)c(O)c(I)c1Oc1c2cc(I)c(O)c1I,78.6 µM (active),inactive
NCCN,–,inactive
O=c1cc(-c2ccccc2)oc2ccc3ccccc3c12,–,inactive
C[C@]12CC[C@@H]3c4ccc(O)cc4CC[C@H]3[C@@H]1CC[C@@H]2OC(=O)CCC1CCCC1,–,inactive
Nc1cc(Cl)c(-c2cc(Cl)c(N)cc2Cl)cc1Cl,69 µM (active) and 81.7 µM (active),–
CCC(C)c1nccnc1OC (stereo not given),–,inactive
CCC(=O)O,–,inactive
C=CC(=O)OCC(CO)(COCC(COC(=O)C=C)(COC(=O)C=C)COC(=O)C=C)COC(=O)C=C,78.7 µM (active),–
O=C(CCCN1CCC(O)(c2ccc(Cl)cc2)CC1)c1ccc(F)cc1,–,inactive
NCc1cccc(CN)c1,–,inactive
Cc1ccc(C)c(S(=O)(=O)O)c1,–,inactive
O=C(O)C(=O)O,–,inactive
NNc1nc(-c2ccc([N+](=O)[O-])cc2)cs1,40.1 µM (active),–
CCC(=O)C=Cc1ccc(OC)cc1,–,inactive
CN(C)c1ccc(C(=C2C=CC(=[N+](C)C)C=C2)c2ccccc2)cc1,9.06 µM (active) and 39.7 µM (active),–

Compound,AC50,outcome
CC(O)COc1ccccc1 (stereo not given),–,inactive
CCCCc1oc2ccccc2c1C(=O)c1cc(I)c(OCCN(CC)CC)c(I)c1,–,inactive
CCCCCCCCCCCC(=O)NCCCN(C)C,87.1 µM (active),–
NC(=NCCCCCCN=C(N)/N=C(\N)Nc1ccc(Cl)cc1)/N=C(\N)Nc1ccc(Cl)cc1,59.8 µM (active) [middle of 4 runs],inactive
O=C(NO)c1ccccc1,–,inactive
Cc1ccccc1C(OCCN(C)C)c1ccccc1 (stereo not given),–,inactive
Cc1ccc(C(=O)c2ccccc2)cc1,–,inactive
OCC1CCC(CO)CC1 (stereo not given),–,inactive
Cc1cc(C(C)(C)C)c(O)c(C(C)(C)C)c1,–,inactive
CCCCCCOC(=O)c1ccc(O)cc1,67.3 µM (active),inactive
CC(C)(C)c1ccc(CCC=O)cc1,–,inactive
C[C@]12CC[C@@H]3c4ccc(O)cc4CC[C@H]3[C@@H]1C[C@@H](O)[C@@H]2O,–,inactive
CCCCCC(C)OC(=O)COc1ccc(Cl)c2cccnc12 (stereo not given),–,inactive
COCN(COC)c1nc(N(COC)COC)nc(N(COC)COC)n1,–,inactive
CCCCCCCCCCCCOC(=O)c1cc(O)c(O)c(O)c1,24.7 µM (active) and 32.4 µM (active),–
Cc1cc(Cc2cc(C)cc(C(C)(C)C)c2O)c(O)c(C(C)(C)C)c1,27.1 µM (active) and 46 µM (active),–
Cc1cc(=O)oc2cc(O)ccc12,–,inactive
NS(=O)(=O)O,–,inactive
